High-throughput results from PubChem BioAssay.
An excerpt weighted towards active compounds, which were near 1.1% of everything screened.
MazF activator – activators of E. coli MazEF toxin-antitoxin RNase, primary screen, biochemical, fluorescence, uHTS; Endoribonuclease toxin MazF (Escherichia coli (strain K12)), P0AE70; FAM/BHQ RNA-DNA oligo cleavage fluorescence, 5 h; activation, % at 20 µM; hit rate 0.32% among 350,000; AID 504720, 2011; in the data active = activation above about 50%
Target sequence (P0AE70 whole entry, looked up): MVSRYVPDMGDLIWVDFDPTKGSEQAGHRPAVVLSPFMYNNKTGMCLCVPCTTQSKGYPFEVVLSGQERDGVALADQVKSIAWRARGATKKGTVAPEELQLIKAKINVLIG
Yp Topo-I inh – Yersinia pestis topoisomerase I inhibitors, primary screen, biochemical, cleavage product accumulation, plate reader, single point. activity, % at 10 µM. DNA topoisomerase I (Yersinia pestis CO92). hit rate 0.064% among 360,000. Y. pestis Topo-I cleavage product accumulation. AID 504884, 2011; in the data active = activity above about 50%, passing the limit was not always enough
BioA inh-1 – M. tuberculosis BioA enzyme inhibitors, primary screen, biochemical, plate reader, single point, HTS; hit rate 0.096% among 360,000; inhibition, % at 9.99 µM; 7,8-diaminopelargonic acid synthase BioA (Mycobacterium tuberculosis); purified M. tuberculosis BioA enzyme; in the data active = inhibition above about 40%
BJeLR viability – MLPCN primary cell-based screen for lethality selective to Ras in HRASV12 cells; BJeLR (HRASV12) viability, CellTiter-Glo ATP luminescence, 48 h; inhibition, % (test concentration not listed); hit rate 0.17% among 300,000; AID 1554, 2009; in the data active = inhibition above about 50%
3CLpro inhibitor – SARS-CoV 3CLpro protease inhibitors, primary screen, biochemical, quenched FRET | Replicase polyprotein 1ab (Severe acute respiratory syndrome coronavirus), P0C6X7 | recombinant SARS-CoV 3CLpro, quenched FRET peptide cleavage | inhibition, % at 6 µM | hit rate 0.14% among 290,000; in the data active = inhibition above about 12%
PfHsp40 rescue – rescue of yeast from PfHsp40 toxicity, primary screen, S. cerevisiae, ATP luminescence; growth rescue, % at 12.5 µM; S. cerevisiae expressing PfHsp40, growth rescue; hit rate 0.68% among 340,000; in the data active = growth rescue above about 28%, passing the limit was not always enough;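 also: yeast W303a lacking pdr1 and pdr3 grown in galactose medium; growth measured after three days at 30 °C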
BioA inh-2 – Mtb BioA enzyme inhibitors, dose response, biochemical, plate reader, cherry-pick samples, set 03; shares compounds with BioA inh-1; purified BioA enzyme; max activity, %; 310 tested, under 10 active; AID 651679, 2012;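 also: top concentration of the dilution series was 10 µM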
Target sequence (P9WQ81 whole entry, looked up): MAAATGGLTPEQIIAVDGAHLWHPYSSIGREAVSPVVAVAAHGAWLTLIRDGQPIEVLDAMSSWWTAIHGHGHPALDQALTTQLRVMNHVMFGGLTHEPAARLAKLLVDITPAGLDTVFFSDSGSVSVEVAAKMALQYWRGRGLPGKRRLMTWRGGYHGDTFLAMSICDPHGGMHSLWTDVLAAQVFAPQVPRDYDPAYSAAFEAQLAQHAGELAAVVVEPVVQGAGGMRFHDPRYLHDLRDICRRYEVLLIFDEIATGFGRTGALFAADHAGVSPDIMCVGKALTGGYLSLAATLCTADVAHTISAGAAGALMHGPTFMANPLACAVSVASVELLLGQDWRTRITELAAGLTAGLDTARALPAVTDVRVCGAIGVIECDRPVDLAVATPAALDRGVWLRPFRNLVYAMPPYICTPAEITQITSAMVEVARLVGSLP
HepG2 cytotox – cytotoxicity in HepG2 cells, dose response, cytotoxicity control, cell-based, plate reader, cherry-pick, two tests | shares compounds with BioA inh-1 | 310 tested, under 10 active | max activity, %
NIH3T3 tox 5 – cytotoxicity in NIH3T3 fibroblasts, dose response, cytotoxicity control, cell-based, plate reader, cherry-pick, two tests | shares compounds with BioA inh-1 | 310 tested, under 10 active | AID 651900, 2012 | activity change, negative = cytotoxicity, % at 26 µM
* = called active by the depositor; x = no result given. Unless noted, no rule for the calls is given here.

SMILES	MazF activator	Yp Topo-I inh	BioA inh-1	BJeLR viability	3CLpro inhibitor	PfHsp40 rescue	BioA inh-2	HepG2 cytotox	NIH3T3 tox 5
C[C@H](CO)N1C[C@H](C)[C@H](CN(C)Cc2ccc(C(=O)O)cc2)OCCCC[C@H](C)Oc2ccc(NC(=O)Nc3ccc(C(F)(F)F)cc3)cc2C1=O	x	x	5.4	x	x	x	x	x	x
COc1cccc(CNC(=O)c2ccc(NC(=O)C3=CSCCO3)cc2)c1	-21.4	6.9	47.7*	-3.6	-1.1	0.3	-6.8	18.4	2.2
O=[N+]([O-])c1ccc(C[n+]2c(-c3ccccc3)cc(-c3ccccc3)cc2-c2ccccc2)cc1	25.0	11.6	58.6*	-6.7	x	1.1	-4.1	-9.1	0.1
O=C(Nc1ncc2c(n1)CC(c1ccco1)CC2=O)c1ccco1 (stereo not drawn)	8.6	-1.4	53.7*	0.6	2.0	-0.2	22.3	25.2	2.7
O=C(Nc1ccc2nccnc2c1)c1cnccn1	10.7	3.5	47.9*	6.1	-4.4	1.6	-9.0	11.7	-1.6
O=c1[nH]c(N2CCN(Cc3ccc4c(c3)OCO4)CC2)nc2c1CCC2	5.4	3.7	76.0*	x	-3.8	-0.2	-9.9	-12.3	-6.7
CC(=O)c1c(C)[nH]c(C(=O)Nc2cccnc2)c1C	-5.3	1.2	58.0*	2.2	3.3	-0.9	-4.9	-11.5	2.7
CC(=O)c1ccc(C(=O)N2CCCC(Nc3ccc(C(C)C)cc3)C2)s1 (stereo not drawn)	-2.1	5.0	67.3*	-1.6	-2.2	0.2	-6.6	-17.1	6.6
C#CCOCCOCCOCCNc1nc(N2CCN(C(=O)[C@H]([C@@H](C)CC)n3cc(CCC(=O)O)nn3)CC2)nc(N2CCN(C(=O)[C@H](CCCCN)n3cc(CCCC)nn3)CC2)n1	8.8	19.4	-0.7	x	x	-2.3	x	x	x
Cc1cc(C(=O)NC2CC(C)(C)Cc3c2cnn3-c2cccc(F)c2)nn1C (stereo not drawn)	2.4	28.4	68.7*	-2.3	-1.4	-1.5	-8.8	-9.0	-8.3
COc1ccccc1C(=O)Nc1ccc2c(c1)C(=O)N(C)[C@@H]1CC[C@@H](CC(=O)NCc3ccc(Cl)c(Cl)c3)O[C@H]1CO2	x	x	-0.1	x	x	x	x	x	x
CC(Oc1ccc2c(-c3ccccc3)cc(=O)oc2c1)C(=O)NCc1ccccn1 (stereo not drawn)	-8.2	12.4	42.3*	-3.1	-2.4	-1.6	-5.8	6.4	-10.0
CCN(CC)CCNC(=O)c1cn(CC)c2ccc(S(=O)(=O)N3CCc4ccccc4C3)cc2c1=O	16.2	7.3	58.5*	-2.9	-3.3	-0.9	-6.2	-7.6	0.1
CCc1c(C(=O)NCCc2ccc(OC)c(OC)c2)[nH]c(C)c1C(C)=O	2.7	1.3	59.7*	5.5	3.6	0.1	-8.8	9.6	-5.8
C[C@@H]1CCCCO[C@@H](CN(C)CC2CCCCC2)[C@@H](C)CN([C@H](C)CO)C(=O)c2cc(NS(=O)(=O)c3cn(C)cn3)ccc2O1	x	x	-0.7	x	x	x	x	x	x
O=C(Nc1ccc(Cl)c(-c2nc3ccccc3[nH]2)c1)c1cccnc1	4.3	5.8	64.3*	-2.9	-6.1	-0.2	23.3	21.6	-6.2
COc1ccc([N+](=O)[O-])cc1C(=O)NC1CCN(Cc2ccccc2)CC1	4.5	-4.9	79.2*	-5.6	x	x	5.1	28.5	0.5
C[C@@H]1CN([C@H](C)CO)C(=O)c2cc(-c3cccnc3)cnc2O[C@@H]1CN(C)C(=O)c1cccc(F)c1	x	x	-1.8	x	x	x	x	x	x
C[C@H](N)C(=O)NC[C@H]1O[C@@H](n2cnc3c(N)ncnc32)[C@H](O)[C@@H]1O	-3.1	0.5	-0.3	x	x	-2.3	x	x	x
CCc1nn(CCCC(=O)N(C)Cc2ccccc2)c(=O)c2cc3occc3n12	3.5	18.3	49.8*	-1.8	-3.7	-0.6	-10.1	-20.0	-13.4
CC(C)n1c(N2CCN(C(=O)c3cccs3)CC2)nc2ccccc21	0.7	12.3	41.5*	-10.8	5.3	-0.6	5.4	24.4	2.8
Fc1ccc(-[n+]2nc(Nc3ccccc3)sc2-c2c3ccccc3cc3ccccc23)cc1	14.7	-25.1	-0.7	32.7	3.1	3.6	x	x	x
COC(=O)Cn1c(C(F)(F)F)nc2ccccc21	11.2	6.3	0.8	6.4	-1.7	-1.6	x	x	x
CC(Oc1cc2oc(=O)c3c(c2cc1Cl)CCC3)C(=O)NCc1cccnc1 (stereo not drawn)	9.8	15.2	46.8*	8.8	-2.2	1.1	-8.0	-19.8	-5.3
C[C@H](O)C#Cc1ccc2c(c1)O[C@@H](CN(C)C(=O)Nc1ccccc1)[C@@H](C)CN([C@@H](C)CO)S2(=O)=O	x	x	0.7	x	x	x	x	x	x
SMILES	MazF activator	Yp Topo-I inh	BioA inh-1	BJeLR viability	3CLpro inhibitor	PfHsp40 rescue	BioA inh-2	HepG2 cytotox	NIH3T3 tox 5
CCCc1cn(CC[C@H]2CC[C@H](NC(=O)C3CC3)[C@@H](CO)O2)nn1	x	x	0.5	x	x	x	x	x	x
COc1ccc(N2C(N)=NC(N)=NC2(C)C)cc1	6.2	1.1	-0.6	5.6	0.0	0.2	x	x	x
COC(=O)C[C@@H]1C[C@@H]2c3cc(NS(=O)(=O)c4ccc(OC)cc4)ccc3O[C@@H]2[C@H](CO)O1	x	x	1.9	x	x	x	x	x	x
COc1cc(C(=O)N2Cc3cc4ccccc4nc3C2C)cc(OC)c1OC (stereo not drawn)	-13.1	0.7	68.7*	x	x	x	-4.0	25.4	7.2
CCOc1ccccc1/C=N/NC(=O)c1cccc(S(=O)(=O)N(CC)CC)c1	7.8	-5.8	-1.0	-2.5	5.1	0.2	x	x	x
C[C@@H]1CCCCO[C@H](CN(C)C(=O)c2ccccc2)[C@H](C)CN([C@@H](C)CO)C(=O)c2cc(NS(=O)(=O)c3ccc(F)cc3)ccc2O1	x	x	0.0	x	x	x	x	x	x
CCOc1ccc(CCNC(=O)c2cnc(C)cn2)cc1OCC	1.7	4.6	68.6*	3.9	-0.4	1.3	-6.0	26.7	5.8
Cc1ccc(C(=O)CN2C(=O)c3ccccc3S2(=O)=O)cc1	6.5	-2.5	-0.8	0.2	1.6	0.5	x	x	x
CCCCCCCC(=O)NNC(=O)Cc1ccccc1	-8.5	-0.9	-0.4	-3.4	0.4	0.2	x	x	x
COc1cc(-c2nc3ccccc3nc2-c2ccc(O)c(OC)c2)ccc1O	-5.0	6.8	51.0*	2.5	1.6	-0.1	-5.8	12.1	2.0
COc1ccc(S(=O)(=O)N(C)C[C@@H]2OCCCC[C@@H](C)Oc3ccc(NS(=O)(=O)c4c(C)noc4C)cc3C(=O)N([C@@H](C)CO)C[C@H]2C)cc1	x	x	-0.1	x	x	x	x	x	x
CC(=O)c1ccc(N2CCN(c3ncccn3)CC2)c([N+](=O)[O-])c1	0.9	3.5	66.8*	-7.0	0.4	0.8	-1.9	-9.1	-1.3
COc1ccc(S(=O)(=O)Nc2ccc3c(c2)CC(=O)N([C@H](C)CO)C[C@@H](C)[C@H](CN(C)Cc2ccc(Cl)c(Cl)c2)O3)cc1	x	x	1.0	x	x	x	x	x	x
